Values joined by “and” are separate entries in the source; they are usually repeats but may differ in a detail not shown here. Identical values can stand only once. Inconclusive results are not listed. Active and inactive are the calls of the source. Calls follow the shape of the dose curve; as a rule, active = well fitted curve in the direction sought with a large enough effect; inconclusive = small, poorly fitted or top-dose-only effect, or another doubt; inactive = no such curve, though single readings can be large; an effect the other way counts as inactive or inconclusive.
Key:
[1] = qHTS of pediatric cancer cell lines to identify multiple opportunities for drug repurposing: Confirmatory screen for RD cells (AID 1347124);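 also: cells exposed to compound for 48 h before viability readout; nearly all actives have a fitted effect of over 65% in size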
How it was run: (§1)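 Viability after 48 h compound treatment at 37C, 500-1,000 cells/well, read as ATP luminescence with CellTiter-Glo. Primary screens used 11-point (MIPE, 0.78 nM-46 µM) or 8-point (NPC, 0.59 nM-46 µM) final concentrations; follow-up screens used 11-point dilutions.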

[2] = qHTS of pediatric cancer cell lines to identify multiple opportunities for drug repurposing: Confirmatory screen for Rh18 cells (AID 1347125); also: nearly all actives have a fitted effect of over 55% in size; also: potency is read from the fitted curve at half-maximal effect
How it was run: as §1

[3] = qHTS of pediatric cancer cell lines to identify multiple opportunities for drug repurposing: Confirmatory screen for Saos-2 cells (AID 1347127); also: nearly all actives have a fitted effect of over 60% in size; also: potency is read from the fitted curve at half-maximal effect
How it was run: as §1

[4] = qHTS of pediatric cancer cell lines to identify multiple opportunities for drug repurposing: Confirmatory screen for OHS-50 cells (AID 1347128);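 also: compound exposure lasted 48 h at 37 degrees C; nearly all actives have a fitted effect of over 55% in size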; also: potency is read from the fitted curve at half-maximal effect
How it was run: as §1

[5] = qHTS of pediatric cancer cell lines to identify multiple opportunities for drug repurposing: Confirmatory screen for SK-N-SH cells (AID 1347129);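 also: cells exposed to compound for 48 h before viability read; nearly all actives have a fitted effect of over 60% in size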; also: potency is read from the fitted curve at half-maximal effect
How it was run: as §1

[6] = target: N-terminal Xaa-Pro-Lys N-methyltransferase 1 (Homo sapiens) (UniProt Q9BV86); experiment: qHTS Assay for Inhibitors of N-terminal methyltransferase 1 (NTMT1): LOPAC validation of the NTMT1 SAHH-coupled ThioGlo3 Assay (AID 1347143);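 also: SAH from peptide methylation measured as thiol fluorescence via SAHH coupling and ThioGlo3; nearly all actives have a fitted effect of over 70% in size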; also: potency is read from the fitted curve at half-maximal effect
How it was run: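 Recombinant human NTMT1 (125nM) was pre-incubated 1 min at room temperature with compounds over a concentration range, then a mix of 100uM SAM, 10uM SAHH and 15uM ThioGlo3 (concentrations in added reagent) was added. ThioGlo3 fluorescence (ex 340/em 450nm) after 30 min was normalized to the initial reading.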

[7] = system: Zika virus NS2B-NS3 protease (unlinked); experiment: Optimization of GU AMC qHTS for Zika virus inhibitors: Unlinked NS2B-NS3 protease assay (AID 1347151); also: nearly all actives have a fitted effect of over 80% in size; also: potency is read from the fitted curve at half-maximal effect
How it was run: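 Fluorescence gain (340/450 nm) over 15 min at room temperature, ~20% conversion, gave percent inhibition fitted to a 4-parameter Hill equation; enzyme was unlinked NS2B-NS3 (25 nM final), pH 8.0 Tris buffer.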

[8] = target: Lysine-specific demethylase 5B (Homo sapiens) (UniProt Q9UGL1); experiment: Optimization screen for KDM5B Histone Demethylases FDH coupled qHTS against the LOPAC library (AID 1347166)
How it was run: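 KDM5BDeltaAP (200nM final) preincubated 10 min with compound, then 12.5uM H3K4Me3, 25uM a-ketoglutarate, ascorbate, Fe(II), NAD+ and FDH added; 50mM HEPES pH 7.5, 0.01% Tween-20. NADH fluorescence (340/450 nm) change over 30 min, room temperature.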

[9] = system: Zika virus NS2B-NS3 protease; experiment: Primary screen GU AMC qHTS for Zika virus inhibitors (AID 1347154); also: nearly all actives have a fitted effect of over 70% in size; also: potency is read from the fitted curve at half-maximal effect
How it was run: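 Unlinked Zika NS2B hydrophilic domain–NS3 protease complex at 25 nM in 10 mM Tris-HCl pH 8.0, 0.01% Tween 20, with an AMC peptide substrate. Fluorescence change (340/450 nm) over 15 min at room temperature, normalized to controls, fitted to 4-parameter Hill.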

[10] = system: Zika virus NS2B-NS3 protease (unlinked complex); experiment: Primary screen GU Rhodamine qHTS for Zika virus inhibitors: Unlinked NS2B-NS3 protease assay (AID 1347159); also: nearly all actives have a fitted effect of over 60% in size; also: potency is read from the fitted curve at half-maximal effect
How it was run: (§2)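 Compounds, tested up to 114 microM, were incubated for 15 minutes with 25 nM unlinked NS2B-NS3 protease at pH 8.0. Cleavage of 1.5 microM Rhodamine110 substrate was then followed by fluorescence for 15 minutes.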

[11] = system: Zika virus NS2B-NS3 protease (linked construct); experiment: Primary screen NINDS Rhodamine qHTS for Zika virus inhibitors (AID 1347160); also: nearly all actives have a fitted effect of over 55% in size; also: potency is read from the fitted curve at half-maximal effect
How it was run: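 Percent inhibition, normalized to uninhibited and enzyme-free controls, is fitted to a 4-parameter Hill equation. Fluorescence change comes from a 15-min cleavage of 1.5 microM bis-peptide Rhodamine110 substrate by 25 nM linked NS2B-NS3 at room temperature.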

Furin (Homo sapiens) = Furin (Homo sapiens) (UniProt P09958); experiment: Furin counterscreen qHTS for Zika virus inhibitors (AID 1347149);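 also: purified recombinant full-length human furin enzyme at 5 nM; fluorescence gain from furin cutting a BOC-RVRR-AMC peptide substrate over 15 min; top concentration of the series differs between compounds; nearly all actives have a fitted effect of over 70% in size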
How it was run: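 Fluorogenic cleavage of BOC-RVRR-AMC (2 microM final, Km ~15 µM) was monitored (ex 340, em 450 nm) at 37C after 15 min RT preincubation of 5 nM furin with compounds in HEPES pH 7.0 buffer with CaCl2 and Triton X-100. Percent inhibition was fitted to a 4-parameter Hill curve.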

[12] = HepG2 cells viability qHTS for Zika virus inhibitors (AID 1347168)
How it was run: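 Cells seeded at 2.5 x 10^5 cells/mL in DMEM with 4% FBS and attached overnight at 37 degrees C, then exposed to compound for 24 to 48 hours. Viability read as ATP content by CellTiter Glo luminescence.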

[13] = system: Zika virus NS2B-NS3 protease (linked construct); experiment: Confirmatory screen NINDS AMC qHTS for Zika virus inhibitors (AID 1347152); also: nearly all actives have a fitted effect of over 70% in size; also: potency is read from the fitted curve at half-maximal effect
How it was run: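 IC50s from 4-parameter Hill fits of percent inhibition, based on AMC fluorescence gain (340/450 nm) over 15 min with 10 microM Bz-Nle-KRR-AMC. Enzyme: 1 nM linked NS2B-NS3 in Tris-HCl pH 8.0; 15-min compound preincubation.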

[14] = system: Zika virus NS2B-NS3 protease (unlinked complex); experiment: Confirmatory screen GU AMC qHTS for Zika virus inhibitors (AID 1347153); also: nearly all actives have a fitted effect of over 70% in size
How it was run: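 Unlinked enzyme 25 nM, Tris pH 8.0/0.01% Tween 20; cpd 15 min RT, dark; + AMC substrate 10 µM (Km 18.3 µM); 340/450 nm read at t0 and 15 min; % inhibition → 4-param fit.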

[15] = Confirmatory screen NINDS Rhodamine qHTS for Zika virus inhibitors (AID 1347161); also: nearly all actives have a fitted effect of over 60% in size; also: potency is read from the fitted curve at half-maximal effect
How it was run: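 qHTS dose-response: 25 nM linked protease, pH 8.0 Tris/Tween buffer, cpd titration, 15 min RT preinc, 1.5 microM Rhod110 peptide, 15 min reaction (~15% conversion), Ex480/Em540; 4-parameter Hill fit.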

[16] = Confirmatory screen GU Rhodamine qHTS for Zika virus inhibitors qHTS (AID 1347157)
How it was run: as §2

[17] = system: Zika virus NS2B-NS3 protease (linked); experiment: 384 well plate NINDS AMC confirmatory qHTS for Zika virus inhibitors (AID 1347163); also: potency is read from the fitted curve at half-maximal effect; nearly all actives have a fitted effect of over 50% in size
How it was run: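 Linked protease 5/30/60 nM final; cpds up to 1 mM final, ~15 min preinc. Substrate Ac-VKTGKR-AMC 30 microM final. RT, dark, 25 min; FI ex 355/em 460; normalized to no-enzyme/no-inhibitor ctrls.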

[18] = system: Zika virus NS2B-NS3 protease (linked construct); experiment: 384 well plate NINDS Rhodamine confirmatory qHTS for Zika virus inhibitors (AID 1347164);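 also: fluorescence from protease cleavage of Ac-LKRR-rhodamine 110 substrate; nearly all actives have a fitted effect of over 65% in size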; also: potency is read from the fitted curve at half-maximal effect
How it was run: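 Fluorescence at 485/538 nm was measured 25 minutes after adding 10 microM Ac-LKRR-Rd substrate, in the dark at room temperature. The protease (5, 30 or 60 nM final) had been preincubated ~15 minutes with compound; aprotinin as control.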

[19] = ZIKV-mCherry secondary qHTS for Zika virus inhibitors (AID 1347158); also: top concentration of the series differs between compounds
How it was run: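 After overnight seeding at 37 °C, Vero cells receive compound and then ZIKV-mCherry (MOI 1). Following 48-72 h infection, cells are fixed, counterstained with Hoechst, and imaged; percent infected cells is derived from an mCherry intensity cut-off of 450 RFU.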

Measured: Potency

N-terminal Xaa-Pro-Lys N-methyltransferase 1 (Homo sapiens), sequence (Q9BV86 whole entry, looked up): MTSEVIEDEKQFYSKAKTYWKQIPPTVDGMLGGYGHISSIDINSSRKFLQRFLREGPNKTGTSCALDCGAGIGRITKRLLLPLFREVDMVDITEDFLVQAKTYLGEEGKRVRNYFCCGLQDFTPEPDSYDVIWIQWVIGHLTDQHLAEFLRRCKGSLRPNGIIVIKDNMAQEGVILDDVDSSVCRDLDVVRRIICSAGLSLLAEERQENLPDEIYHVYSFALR
Furin (Homo sapiens), sequence (P09958 whole entry, looked up): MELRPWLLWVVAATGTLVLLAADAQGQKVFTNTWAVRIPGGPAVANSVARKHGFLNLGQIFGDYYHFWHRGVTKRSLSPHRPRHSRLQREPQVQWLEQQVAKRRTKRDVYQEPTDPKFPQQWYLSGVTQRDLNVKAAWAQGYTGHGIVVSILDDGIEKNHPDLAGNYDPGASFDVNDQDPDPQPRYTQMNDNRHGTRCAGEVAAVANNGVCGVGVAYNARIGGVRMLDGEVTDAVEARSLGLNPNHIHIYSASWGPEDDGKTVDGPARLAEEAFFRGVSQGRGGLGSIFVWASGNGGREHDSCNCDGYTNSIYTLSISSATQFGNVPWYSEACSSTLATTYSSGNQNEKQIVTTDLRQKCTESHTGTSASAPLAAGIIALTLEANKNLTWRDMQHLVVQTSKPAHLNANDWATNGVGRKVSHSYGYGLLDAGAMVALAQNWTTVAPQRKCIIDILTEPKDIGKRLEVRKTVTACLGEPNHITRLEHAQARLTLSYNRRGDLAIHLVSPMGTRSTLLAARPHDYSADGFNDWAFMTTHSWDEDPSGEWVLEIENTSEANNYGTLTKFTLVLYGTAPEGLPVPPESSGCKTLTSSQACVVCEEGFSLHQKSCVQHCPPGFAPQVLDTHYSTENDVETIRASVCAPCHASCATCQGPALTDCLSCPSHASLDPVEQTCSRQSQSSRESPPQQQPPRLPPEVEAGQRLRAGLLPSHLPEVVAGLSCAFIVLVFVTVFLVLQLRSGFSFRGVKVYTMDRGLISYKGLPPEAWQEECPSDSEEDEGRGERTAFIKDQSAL
Lysine-specific demethylase 5B (Homo sapiens), sequence (Q9UGL1 whole entry, looked up): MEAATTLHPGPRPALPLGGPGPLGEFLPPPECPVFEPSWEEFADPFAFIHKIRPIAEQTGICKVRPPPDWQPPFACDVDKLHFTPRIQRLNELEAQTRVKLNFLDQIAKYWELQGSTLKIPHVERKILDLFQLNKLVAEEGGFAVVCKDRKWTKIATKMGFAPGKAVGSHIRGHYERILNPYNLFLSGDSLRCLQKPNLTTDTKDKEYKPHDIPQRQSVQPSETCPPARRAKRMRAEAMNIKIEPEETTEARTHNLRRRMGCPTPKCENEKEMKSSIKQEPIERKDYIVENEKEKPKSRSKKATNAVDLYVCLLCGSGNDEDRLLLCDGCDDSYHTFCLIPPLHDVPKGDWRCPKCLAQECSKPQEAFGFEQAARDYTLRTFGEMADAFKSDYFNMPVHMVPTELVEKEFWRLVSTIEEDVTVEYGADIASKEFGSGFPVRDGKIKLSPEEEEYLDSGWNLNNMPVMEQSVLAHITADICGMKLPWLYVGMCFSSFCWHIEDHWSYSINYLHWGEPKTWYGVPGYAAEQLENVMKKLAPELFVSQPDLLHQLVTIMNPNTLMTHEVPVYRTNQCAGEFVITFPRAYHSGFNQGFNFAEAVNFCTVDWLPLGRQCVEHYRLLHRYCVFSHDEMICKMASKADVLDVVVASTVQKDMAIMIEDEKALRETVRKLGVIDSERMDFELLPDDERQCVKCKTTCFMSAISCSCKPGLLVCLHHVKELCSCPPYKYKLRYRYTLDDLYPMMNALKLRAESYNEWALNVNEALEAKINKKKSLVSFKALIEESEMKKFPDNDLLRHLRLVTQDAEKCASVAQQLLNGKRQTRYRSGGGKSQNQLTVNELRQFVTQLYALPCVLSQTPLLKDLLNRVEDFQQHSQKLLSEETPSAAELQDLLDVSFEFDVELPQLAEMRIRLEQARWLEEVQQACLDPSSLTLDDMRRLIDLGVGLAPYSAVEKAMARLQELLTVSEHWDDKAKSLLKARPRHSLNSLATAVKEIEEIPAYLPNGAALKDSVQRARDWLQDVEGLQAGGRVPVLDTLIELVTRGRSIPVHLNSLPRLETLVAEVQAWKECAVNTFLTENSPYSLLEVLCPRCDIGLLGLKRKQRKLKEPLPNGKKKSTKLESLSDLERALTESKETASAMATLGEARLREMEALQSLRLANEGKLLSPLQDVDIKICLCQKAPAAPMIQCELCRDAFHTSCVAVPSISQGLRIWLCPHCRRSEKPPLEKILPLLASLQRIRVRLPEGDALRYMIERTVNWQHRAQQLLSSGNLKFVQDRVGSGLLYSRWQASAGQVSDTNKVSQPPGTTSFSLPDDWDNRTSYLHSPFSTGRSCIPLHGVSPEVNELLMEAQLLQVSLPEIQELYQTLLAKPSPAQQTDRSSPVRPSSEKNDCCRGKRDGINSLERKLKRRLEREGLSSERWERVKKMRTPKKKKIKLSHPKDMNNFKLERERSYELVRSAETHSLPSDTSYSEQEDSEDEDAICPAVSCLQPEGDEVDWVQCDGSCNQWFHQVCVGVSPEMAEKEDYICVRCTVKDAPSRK

Nc1nc2c(ncn2COCCO)c(=O)[nH]1
inactive: [1] | [2] | [3] | [4] | [5] | [6] | [7] | [8]

Nc1nc2ccc(OC(F)(F)F)cc2s1
active: [4] 18.5 µM
inactive: [1] | [2] | [5] | [6] | [7] | [9] | [8]

NCCCC(N)(C(=O)O)C(F)F (stereo not drawn)
inactive: [1] | [2] | [3] | [4] | [5] | [6] | [7] | [9] | [8]

Cn1cnc2c(F)c(Nc3ccc(Br)cc3Cl)c(C(=O)NOCCO)cc21
inactive: [1] | [2] | [3] | [9] | [10] | [11]

Cn1cnc([N+](=O)[O-])c1Sc1ncnc2nc[nH]c12
inactive: [1] | [3] | [6] | Furin (Homo sapiens) | [7] | [9] | [8] | [12]
active: [4] 4.24 µM

COc1cc2nccc(Oc3ccc(NC(=O)NC4CC4)c(Cl)c3)c2cc1C(N)=O
active: [2] 14.7 µM
inactive: [5] | [11]

OC(CN1CCC(Cc2ccc(F)cc2)CC1)c1ccc(Cl)cc1 (stereo not drawn)
inactive: [1] | [2] | [3] | [6] | [7] | [8]

COc1ccc(-c2oc3cc(OC)ccc3c2C(=O)c2ccc(C#N)cc2)cc1
inactive: [1] | [2] | [3] | [4] | [5]

C#Cc1cccc(Nc2ncnc3cc(OCCOC)c(OCCOC)cc23)c1
inactive: [1] | [2] | [3] | [5] | [10] | [11]

CCC(C)(C)C(=O)O[C@H]1C[C@@H](C)C=C2C=C[C@H](C)[C@H](CC[C@@H]3C[C@@H](O)CC(=O)O3)[C@H]21
inactive: [9]
active: [3] 2.33 µM | [5] 5.26 µM

Cc1c(C)c2c(c(C)c1O)CCC(C)(COc1ccc(CC3SC(=O)NC3=O)cc1)O2 (stereo not drawn)
inactive: [1] | [3] | [5] | [9]

Cc1[nH]c(=O)c(C#N)cc1-c1ccc2nccn2c1
active: [6] 50.1 µM | [7] 21.2 µM
inactive: Furin (Homo sapiens) | [13] | [14] | [9] | [15] | [8] | [12]

O=C(NOC[C@H](O)CO)c1ccc(F)c(F)c1Nc1ccc(I)cc1F
inactive: [1] | [2] | [3] | [4] | [9]
active: [10] 22.4 µM

CNCc1ccc(-c2[nH]c3cc(F)cc4c3c2CCNC4=O)cc1
active: [9] 24.1 µM
inactive: [1] | [2] | [3] | [4] | [10] | [11]

CC(C)(Sc1ccc(CCN(CCCCC2CCCCC2)C(=O)NC2CCCCC2)cc1)C(=O)O
active: [7] 15 µM | [16] 1.97 µM | [10] 3.55 µM | [11] 3.98 µM | [17] 3.16 µM
inactive: [6] | Furin (Homo sapiens) | [18] | [8] | [12]

CCOC(=O)N1CCC(=C2c3ccc(Cl)cc3CCc3cccnc32)CC1
inactive: [6] | [7] | [9] | [8]

Cc1ccccc1C(OCCN(C)C)c1ccccc1 (stereo not drawn)
inactive: [6] | [7] | [9] | [8]

Nc1ccc(S(=O)(=O)Nc2ccnn2-c2ccccc2)cc1
inactive: [6] | [7] | [8]

COc1ccccc1-c1cccc(-c2c(O)c3cc(C#N)c(Cl)cc3[nH]c2=O)c1
inactive: Furin (Homo sapiens) | [14] | [12]
active: [9] 49.4 µM | [15] 27.8 µM | [17] 50.1 µM | [18] 7.08 µM

Cc1cc(SCc2sc(-c3ccc(C(F)(F)F)cc3)nc2C)ccc1OCC(=O)O
active: [13] 19.7 µM | [16] 2.48 µM | [10] 3.55 µM | [15] 2.78 µM and 3.12 µM | [17] 2.82 µM | [18] 2.82 µM
inactive: Furin (Homo sapiens) | [19] | [12]

NS(=O)(=O)c1cc2c(cc1Cl)NC=NS2(=O)=O
inactive: [6] | [7] | [9] | [8]

Cc1ccc(N(CC2=NCCN2)c2cccc(O)c2)cc1
inactive: [6] | [7] | [8]

CCC(C)N(C)C(=O)c1cc2ccccc2c(-c2ccccc2Cl)n1 (stereo not drawn)
inactive: [6] | [7] | [9] | [8]

NCCc1ccc(O)c(O)c1
inactive: [9]
active: [6] 44.7 µM

O=c1[nH]cnc2[nH]ncc12
inactive: [6] | [7] | [9] | [8]

O=C1CCC(N2C(=O)c3ccccc3C2=O)C(=O)N1 (stereo not drawn)
inactive: [6] | [7] | [9] | [8]

CCOC(=O)C1=C[C@]2(CC)CCCN3CCc4c(n1c1ccccc41)[C@@H]32
inactive: [6] | [9] | [8]

Oc1ccc(C2CNCCc3c2cc(O)c(O)c3Cl)cc1 (stereo not drawn)
active: [6] 44.7 µM | [7] 16.8 µM | [9] 12.6 µM

Reference: PubChem BioAssay (NCATS)
